Laboratory results as given in article PMC5836133, “The intracellular immune receptor Rx1 regulates the DNA-binding activity of a Golden2-like transcription factor”.
Over roughly 16,000 sequences, “e-score” has its median near -0.044; the highest 2% begin near 0.38. This is one part of a sample in which the highest values are shown more often than they occur.

Biological target: T1, GST-NbGlk1(82-244) (Nicotiana benthamiana)
T1 chain: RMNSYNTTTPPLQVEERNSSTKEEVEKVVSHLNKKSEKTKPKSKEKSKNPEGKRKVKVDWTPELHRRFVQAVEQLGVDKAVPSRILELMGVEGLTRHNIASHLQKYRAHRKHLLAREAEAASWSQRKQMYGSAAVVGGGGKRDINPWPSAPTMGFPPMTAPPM
Experiment: protein-binding microarray; NbGlk1 is a Golden2-like transcription factor of Nicotiana benthamiana; high values mean tight binding
Conditions: protein: recombinant; tags: GST (pTH6838); dsDNA, one strand shown

Row | Sequence | binding signal
1 | ATCGGATC | 0.275 ± 0.0422 E-score
2 | ATTTCAAA | 0.231 ± 0.179 E-score
3 | ATTACGTA | 0.354 ± 0.0309 E-score
4 | AGGCAGAT | 0.213 ± 0.0549 E-score
5 | AAGAATCC | 0.455 ± 0.016 E-score
6 | ATCCCGAT | 0.294 ± 0.0618 E-score
7 | ATCTGCTG | 0.291 ± 0.0162 E-score
8 | AAATCCGC | 0.432 ± 0.0197 E-score
9 | ATATCCGG | 0.436 ± 0.0135 E-score
10 | ATAAATCA | 0.239 ± 0.0998 E-score
11 | ATAATCGC | 0.207 ± 0.0834 E-score
12 | AATCTGCG | 0.444 ± 0.00526 E-score
13 | AAATCTAT | 0.419 ± 0.0237 E-score
14 | AAAGCAAT | 0.27 ± 0.0827 E-score
15 | ATCAGTGA | 0.218 ± 0.0932 E-score
16 | ACAAGATC | 0.2947 ± 0.00243 E-score
17 | AATCAAGG | 0.258 ± 0.0284 E-score
18 | AAGAATCG | 0.374 ± 0.0323 E-score
19 | AATCTTGT | 0.397 ± 0.0291 E-score
20 | AGGATACG | 0.357 ± 0.0118 E-score
21 | AATCACTG | 0.269 ± 0.00608 E-score
22 | ATCTAGTA | 0.316 ± 0.0615 E-score

Row | Sequence | binding signal
23 | ATTCCGGA | 0.232 ± 0.0263 E-score
24 | CAATCCTC | 0.269 ± 0.0948 E-score
25 | AATATCAC | 0.34 ± 0.00742 E-score
26 | ATTCACAA | 0.218 ± 0.0225 E-score
27 | AGATATGC | 0.415 ± 0.012 E-score
28 | AAATCAAC | 0.349 ± 0.0103 E-score
29 | ATTTCATA | 0.353 ± 0.0105 E-score
30 | AAGAAATC | 0.443 ± 0.00563 E-score
31 | ATGAGATC | 0.369 ± 0.0039 E-score
32 | ATGGTAAT | 0.305 ± 0.00923 E-score
33 | AAATCATT | 0.223 ± 0.00449 E-score
34 | ATCCTTTA | 0.274 ± 0.0111 E-score
35 | AAATCACG | 0.381 ± 0.0177 E-score
36 | AATCGAGA | 0.293 ± 0.0295 E-score
37 | ATTTCGGC | 0.283 ± 0.0422 E-score
38 | ATACGCAT | 0.204 ± 0.0532 E-score
39 | ATACAATC | 0.274 ± 0.01 E-score
40 | ATTTGCAA | 0.304 ± 0.00257 E-score
41 | AGGAGAAT | 0.267 ± 0.0583 E-score
42 | AAGGTAAT | 0.217 ± 0.0574 E-score
43 | ATGATATC | 0.4224 ± 0.000678 E-score
44 | AAAATTTA | 0.248 ± 0.0263 E-score

Row | Sequence | binding signal
45 | ATCTTGCC | 0.261 ± 0.0186 E-score
46 | ATTTCCTA | 0.358 ± 0.0333 E-score
47 | ATTCTGAC | 0.242 ± 0.101 E-score
48 | AATCAATA | 0.274 ± 0.0307 E-score
49 | ATATAACA | 0.214 ± 0.0677 E-score
50 | ATGTGATA | 0.231 ± 0.0239 E-score
51 | ACCAAAAT | 0.245 ± 0.0514 E-score
52 | ATAAAATC | 0.409 ± 0.00541 E-score
53 | ACTGATAC | 0.204 ± 0.0454 E-score
54 | CAGAGATC | 0.312 ± 0.0606 E-score
55 | AAAATCCC | 0.41 ± 0.0189 E-score
56 | ATGGATTG | 0.21 ± 0.0605 E-score
57 | AGATTCAG | 0.238 ± 0.0658 E-score
58 | ATCCGCAA | 0.325 ± 0.0306 E-score
59 | CAGATACG | 0.391 ± 0.0206 E-score
60 | ATTTCATC | 0.269 ± 0.0106 E-score
61 | AGGTAATC | 0.416 ± 0.00105 E-score
62 | AAATTATA | 0.256 ± 0.00661 E-score
63 | AATAGATA | 0.245 ± 0.0719 E-score
64 | CAATCTTA | 0.304 ± 0.0126 E-score
65 | ATCAGATC | 0.35 ± 0.0204 E-score
66 | ATCTGGAC | 0.346 ± 0.0997 E-score

Row | Sequence | binding signal
67 | ATTTTCAC | 0.34 ± 0.0212 E-score
68 | AAAGATAT | 0.342 ± 0.0309 E-score
69 | ATCTTCGC | 0.237 ± 0.0198 E-score
70 | ATCCGCTA | 0.353 ± 0.0323 E-score
71 | AAATCGTC | 0.354 ± 0.0288 E-score
72 | AAGATATC | 0.4749 ± 0.00348 E-score
73 | ATCTTAAC | 0.317 ± 0.00626 E-score
74 | ATCTCGAC | 0.34 ± 0.0977 E-score
75 | ATTAAATC | 0.217 ± 0.0673 E-score
76 | ATGAGATA | 0.20921 ± 0.000115 E-score
77 | ATAAGATC | 0.33 ± 0.000581 E-score
78 | CAAATTTC | 0.232 ± 0.00396 E-score
79 | AGATTTTG | 0.4649 ± 0.003 E-score
80 | ACACAAAT | 0.204 ± 0.00827 E-score
81 | AATCCCAC | 0.318 ± 0.0378 E-score
82 | AAGAAAAT | 0.34 ± 0.023 E-score
83 | AGAGAGAT | 0.241 ± 0.0533 E-score
84 | ATTTCGTA | 0.399 ± 0.0199 E-score
85 | ATTTCCCG | 0.3088 ± 0.000826 E-score
86 | ATCTCTTC | 0.286 ± 0.00741 E-score
87 | AGAATCCC | 0.433 ± 0.00879 E-score
88 | CAGATTCA | 0.293 ± 0.0151 E-score

Row | Sequence | binding signal
89 | CAGATCTC | 0.423 ± 0.0294 E-score
90 | ATTACAAC | 0.257 ± 0.0217 E-score
91 | AAGATCAG | 0.222 ± 0.0847 E-score
92 | ATTAGATA | 0.304 ± 0.0251 E-score
93 | AGATTCCT | 0.4552 ± 0.00311 E-score
94 | ATAATCGA | 0.216 ± 0.00243 E-score
95 | ATCTCGCC | 0.314 ± 0.0254 E-score
96 | AATTTCAT | 0.238 ± 0.0823 E-score
97 | AAATCGGC | 0.302 ± 0.0126 E-score
98 | ATCTGCAA | 0.317 ± 0.0136 E-score
99 | AATCCTAT | 0.376 ± 0.0141 E-score
100 | ATCCTCCA | 0.285 ± 0.089 E-score
101 | ACCTGGAT | 0.224 ± 0.0187 E-score
102 | AAATCTAC | 0.441 ± 0.0198 E-score
103 | AATCATTA | 0.201 ± 0.157 E-score
104 | AATATAAA | 0.254 ± 0.107 E-score
105 | AAATAATA | 0.227 ± 0.0112 E-score
106 | ATATATTC | 0.281 ± 0.0514 E-score
107 | ATCTCACA | 0.289 ± 0.0836 E-score
108 | AATGAATC | 0.262 ± 0.0542 E-score
109 | ATCAGCGA | 0.229 ± 0.0488 E-score
